In the supplement of paper PMC11732987, “Enantioselective OTUD7B fragment discovery through chemoproteomics screening and high-throughput optimisation” (Communications Chemistry, 2025):

Columns and labels:
Experiment in all cases: log2 ratio of Biotin-Ahx-Ub-VS probe labelling (fragment/DMSO); higher = less target engagement (more negative = stronger competition), active = hit call of the paper (q ≤ 0.05, log2 ratio ≤ -1)
Settings in all cases: compound concentration: 200 uM; treatment time: 3 h
[1] = target: T1, USP42 (UniProt Q9H9J4)
T1 sequence (whole entry): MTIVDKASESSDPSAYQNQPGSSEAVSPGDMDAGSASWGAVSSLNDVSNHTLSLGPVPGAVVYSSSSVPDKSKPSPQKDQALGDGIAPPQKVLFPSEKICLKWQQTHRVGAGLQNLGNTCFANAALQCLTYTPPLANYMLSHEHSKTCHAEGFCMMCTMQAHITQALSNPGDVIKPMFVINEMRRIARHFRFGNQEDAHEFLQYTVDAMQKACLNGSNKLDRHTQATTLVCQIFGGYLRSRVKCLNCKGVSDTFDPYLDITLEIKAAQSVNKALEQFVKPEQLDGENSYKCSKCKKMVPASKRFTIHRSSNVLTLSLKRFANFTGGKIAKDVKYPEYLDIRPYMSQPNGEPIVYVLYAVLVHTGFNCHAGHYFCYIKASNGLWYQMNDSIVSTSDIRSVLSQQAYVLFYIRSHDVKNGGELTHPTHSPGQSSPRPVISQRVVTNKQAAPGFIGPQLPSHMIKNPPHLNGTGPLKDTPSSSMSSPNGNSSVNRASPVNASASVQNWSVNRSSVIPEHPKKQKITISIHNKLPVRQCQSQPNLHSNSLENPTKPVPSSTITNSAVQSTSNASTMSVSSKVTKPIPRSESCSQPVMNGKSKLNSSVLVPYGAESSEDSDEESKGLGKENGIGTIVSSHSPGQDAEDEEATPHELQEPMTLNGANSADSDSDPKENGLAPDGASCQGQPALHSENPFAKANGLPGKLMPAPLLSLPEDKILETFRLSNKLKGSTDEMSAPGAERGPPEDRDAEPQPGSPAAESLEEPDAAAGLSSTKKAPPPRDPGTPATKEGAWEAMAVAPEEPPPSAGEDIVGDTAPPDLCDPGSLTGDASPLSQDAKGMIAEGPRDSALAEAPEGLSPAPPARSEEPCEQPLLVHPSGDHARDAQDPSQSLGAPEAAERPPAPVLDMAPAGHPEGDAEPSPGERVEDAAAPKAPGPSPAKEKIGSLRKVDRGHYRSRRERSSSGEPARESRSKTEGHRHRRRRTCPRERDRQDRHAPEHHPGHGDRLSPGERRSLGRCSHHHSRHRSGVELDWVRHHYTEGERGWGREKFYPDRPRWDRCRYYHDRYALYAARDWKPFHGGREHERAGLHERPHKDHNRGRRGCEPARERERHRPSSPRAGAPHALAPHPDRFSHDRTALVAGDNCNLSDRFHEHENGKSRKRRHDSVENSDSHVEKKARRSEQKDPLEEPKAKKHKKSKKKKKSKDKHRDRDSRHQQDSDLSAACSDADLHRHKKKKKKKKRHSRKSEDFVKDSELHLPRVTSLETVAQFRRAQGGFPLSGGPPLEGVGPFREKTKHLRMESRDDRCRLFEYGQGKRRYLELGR
How it was run: (§1)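 HEK293T lysate (495 µg per sample, in Tris/CHAPS/IGEPAL buffer with protease inhibitors) was exposed in triplicate for 3 h to fragment at 200 µM or to vehicle, then to Biotin-Ahx-Ub-VS at 0.5 µM final for 1 h. Labelled DUBs were enriched on NeutrAvidin, digested with LysC and trypsin, and analysed by diaPASEF LC-MS/MS. Spectronaut label-free quantities were normalised to the global median, and values are average log2 ratios of fragment over vehicle from an unpaired t-test. Only proteins with ≥2 unique peptides were used.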

[2] = target: USP46 (UniProt P62068)
Sequence of USP46 (P62068 whole entry): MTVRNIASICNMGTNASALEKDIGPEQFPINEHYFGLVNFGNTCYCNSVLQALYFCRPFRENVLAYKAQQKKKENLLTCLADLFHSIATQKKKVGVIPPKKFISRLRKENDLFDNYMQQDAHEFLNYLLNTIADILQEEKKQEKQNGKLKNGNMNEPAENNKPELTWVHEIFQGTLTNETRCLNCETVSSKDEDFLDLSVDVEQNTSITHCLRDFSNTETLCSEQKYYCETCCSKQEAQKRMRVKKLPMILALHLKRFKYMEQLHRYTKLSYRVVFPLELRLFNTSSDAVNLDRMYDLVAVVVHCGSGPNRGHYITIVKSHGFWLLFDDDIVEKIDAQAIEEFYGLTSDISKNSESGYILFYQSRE
How it was run: as §1

[3] = target: T2, USP47 (UniProt Q96K76)
T2 sequence (whole entry): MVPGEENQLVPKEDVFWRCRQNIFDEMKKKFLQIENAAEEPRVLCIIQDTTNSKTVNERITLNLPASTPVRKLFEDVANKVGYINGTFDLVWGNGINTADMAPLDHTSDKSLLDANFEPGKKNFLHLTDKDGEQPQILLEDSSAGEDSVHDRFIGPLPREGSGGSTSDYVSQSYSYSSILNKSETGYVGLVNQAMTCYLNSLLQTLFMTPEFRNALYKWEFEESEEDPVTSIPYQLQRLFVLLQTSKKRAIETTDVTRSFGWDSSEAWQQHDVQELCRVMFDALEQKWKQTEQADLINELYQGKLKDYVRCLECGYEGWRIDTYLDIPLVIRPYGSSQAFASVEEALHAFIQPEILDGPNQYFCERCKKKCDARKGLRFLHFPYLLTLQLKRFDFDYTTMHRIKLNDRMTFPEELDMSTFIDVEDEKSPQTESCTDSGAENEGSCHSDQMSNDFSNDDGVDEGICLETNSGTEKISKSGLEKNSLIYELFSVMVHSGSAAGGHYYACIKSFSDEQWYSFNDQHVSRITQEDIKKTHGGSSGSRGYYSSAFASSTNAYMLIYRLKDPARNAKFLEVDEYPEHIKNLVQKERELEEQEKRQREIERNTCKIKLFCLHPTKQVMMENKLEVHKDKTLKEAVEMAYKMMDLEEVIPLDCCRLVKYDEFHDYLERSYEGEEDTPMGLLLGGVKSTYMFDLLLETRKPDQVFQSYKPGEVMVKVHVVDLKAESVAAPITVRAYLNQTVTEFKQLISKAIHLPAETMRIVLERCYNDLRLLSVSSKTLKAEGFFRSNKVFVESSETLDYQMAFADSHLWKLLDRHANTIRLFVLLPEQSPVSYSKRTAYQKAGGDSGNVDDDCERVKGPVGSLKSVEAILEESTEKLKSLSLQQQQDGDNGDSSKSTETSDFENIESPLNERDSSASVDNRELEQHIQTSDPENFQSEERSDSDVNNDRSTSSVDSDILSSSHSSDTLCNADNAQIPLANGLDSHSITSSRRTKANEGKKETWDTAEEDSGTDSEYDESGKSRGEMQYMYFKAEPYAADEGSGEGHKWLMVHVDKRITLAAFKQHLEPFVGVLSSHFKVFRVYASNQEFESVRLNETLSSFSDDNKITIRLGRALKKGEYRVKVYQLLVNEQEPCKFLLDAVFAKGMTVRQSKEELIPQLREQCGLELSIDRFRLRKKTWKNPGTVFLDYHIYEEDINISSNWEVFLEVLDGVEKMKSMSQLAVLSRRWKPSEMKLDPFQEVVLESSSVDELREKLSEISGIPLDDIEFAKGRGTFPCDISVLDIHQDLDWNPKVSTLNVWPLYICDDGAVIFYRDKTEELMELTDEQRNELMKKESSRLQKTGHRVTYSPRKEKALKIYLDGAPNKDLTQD
How it was run: as §1

[4] = target: T3, USP48 (UniProt Q86UV5)
T3 sequence (whole entry): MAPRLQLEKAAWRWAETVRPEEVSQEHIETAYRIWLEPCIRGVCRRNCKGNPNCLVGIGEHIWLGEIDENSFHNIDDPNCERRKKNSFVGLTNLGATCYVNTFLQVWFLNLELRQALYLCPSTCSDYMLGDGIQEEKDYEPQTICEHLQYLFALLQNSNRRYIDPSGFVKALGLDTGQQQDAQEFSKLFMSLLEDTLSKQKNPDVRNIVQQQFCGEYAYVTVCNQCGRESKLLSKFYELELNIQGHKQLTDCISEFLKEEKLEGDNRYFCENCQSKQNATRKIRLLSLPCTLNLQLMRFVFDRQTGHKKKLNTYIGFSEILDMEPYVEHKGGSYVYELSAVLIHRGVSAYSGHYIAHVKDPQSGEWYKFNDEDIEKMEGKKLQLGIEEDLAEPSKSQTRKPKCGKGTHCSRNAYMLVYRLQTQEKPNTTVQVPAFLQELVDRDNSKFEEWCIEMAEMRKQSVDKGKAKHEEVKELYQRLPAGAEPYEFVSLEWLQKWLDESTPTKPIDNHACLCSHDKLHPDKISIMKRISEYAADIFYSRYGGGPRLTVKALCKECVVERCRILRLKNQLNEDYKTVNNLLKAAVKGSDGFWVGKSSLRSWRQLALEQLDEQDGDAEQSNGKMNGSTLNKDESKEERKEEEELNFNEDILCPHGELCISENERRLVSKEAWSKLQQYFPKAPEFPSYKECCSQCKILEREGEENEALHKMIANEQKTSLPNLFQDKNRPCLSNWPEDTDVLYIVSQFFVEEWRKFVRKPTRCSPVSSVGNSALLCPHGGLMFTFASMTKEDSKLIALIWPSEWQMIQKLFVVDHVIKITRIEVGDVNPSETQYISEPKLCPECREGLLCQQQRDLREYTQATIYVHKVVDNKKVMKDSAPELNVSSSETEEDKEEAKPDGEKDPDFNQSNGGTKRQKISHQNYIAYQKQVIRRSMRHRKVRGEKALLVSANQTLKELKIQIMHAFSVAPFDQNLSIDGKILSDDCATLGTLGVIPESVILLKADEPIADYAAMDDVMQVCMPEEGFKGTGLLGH
How it was run: as §1

[5] = target: T4, USP5 (UniProt P45974)
T4 sequence (whole entry): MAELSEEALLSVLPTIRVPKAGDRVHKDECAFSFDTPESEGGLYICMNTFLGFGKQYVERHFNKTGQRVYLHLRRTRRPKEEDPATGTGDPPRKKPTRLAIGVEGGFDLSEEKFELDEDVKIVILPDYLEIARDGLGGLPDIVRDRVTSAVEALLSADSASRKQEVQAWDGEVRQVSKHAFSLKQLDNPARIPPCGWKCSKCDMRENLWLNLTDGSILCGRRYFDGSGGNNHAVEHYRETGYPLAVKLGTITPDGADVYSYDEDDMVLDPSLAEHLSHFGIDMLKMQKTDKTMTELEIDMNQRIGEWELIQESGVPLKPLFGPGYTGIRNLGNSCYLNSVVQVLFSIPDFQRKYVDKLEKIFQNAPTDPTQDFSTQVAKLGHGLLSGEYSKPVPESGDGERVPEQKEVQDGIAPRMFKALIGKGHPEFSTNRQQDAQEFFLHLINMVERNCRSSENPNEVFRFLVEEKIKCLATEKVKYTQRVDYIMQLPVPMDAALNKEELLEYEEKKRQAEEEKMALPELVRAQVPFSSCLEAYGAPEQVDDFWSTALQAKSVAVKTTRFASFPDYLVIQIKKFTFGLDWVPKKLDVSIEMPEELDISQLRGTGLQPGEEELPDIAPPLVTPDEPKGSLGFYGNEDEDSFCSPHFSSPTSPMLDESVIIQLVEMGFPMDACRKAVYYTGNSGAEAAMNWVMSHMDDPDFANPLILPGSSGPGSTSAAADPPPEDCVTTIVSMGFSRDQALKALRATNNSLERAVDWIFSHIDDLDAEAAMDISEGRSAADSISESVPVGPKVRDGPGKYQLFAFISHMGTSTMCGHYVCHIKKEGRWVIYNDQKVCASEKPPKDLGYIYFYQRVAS
How it was run: as §1

[6] = target: USP54 (UniProt Q70EL1)
Sequence of USP54 (Q70EL1 whole entry): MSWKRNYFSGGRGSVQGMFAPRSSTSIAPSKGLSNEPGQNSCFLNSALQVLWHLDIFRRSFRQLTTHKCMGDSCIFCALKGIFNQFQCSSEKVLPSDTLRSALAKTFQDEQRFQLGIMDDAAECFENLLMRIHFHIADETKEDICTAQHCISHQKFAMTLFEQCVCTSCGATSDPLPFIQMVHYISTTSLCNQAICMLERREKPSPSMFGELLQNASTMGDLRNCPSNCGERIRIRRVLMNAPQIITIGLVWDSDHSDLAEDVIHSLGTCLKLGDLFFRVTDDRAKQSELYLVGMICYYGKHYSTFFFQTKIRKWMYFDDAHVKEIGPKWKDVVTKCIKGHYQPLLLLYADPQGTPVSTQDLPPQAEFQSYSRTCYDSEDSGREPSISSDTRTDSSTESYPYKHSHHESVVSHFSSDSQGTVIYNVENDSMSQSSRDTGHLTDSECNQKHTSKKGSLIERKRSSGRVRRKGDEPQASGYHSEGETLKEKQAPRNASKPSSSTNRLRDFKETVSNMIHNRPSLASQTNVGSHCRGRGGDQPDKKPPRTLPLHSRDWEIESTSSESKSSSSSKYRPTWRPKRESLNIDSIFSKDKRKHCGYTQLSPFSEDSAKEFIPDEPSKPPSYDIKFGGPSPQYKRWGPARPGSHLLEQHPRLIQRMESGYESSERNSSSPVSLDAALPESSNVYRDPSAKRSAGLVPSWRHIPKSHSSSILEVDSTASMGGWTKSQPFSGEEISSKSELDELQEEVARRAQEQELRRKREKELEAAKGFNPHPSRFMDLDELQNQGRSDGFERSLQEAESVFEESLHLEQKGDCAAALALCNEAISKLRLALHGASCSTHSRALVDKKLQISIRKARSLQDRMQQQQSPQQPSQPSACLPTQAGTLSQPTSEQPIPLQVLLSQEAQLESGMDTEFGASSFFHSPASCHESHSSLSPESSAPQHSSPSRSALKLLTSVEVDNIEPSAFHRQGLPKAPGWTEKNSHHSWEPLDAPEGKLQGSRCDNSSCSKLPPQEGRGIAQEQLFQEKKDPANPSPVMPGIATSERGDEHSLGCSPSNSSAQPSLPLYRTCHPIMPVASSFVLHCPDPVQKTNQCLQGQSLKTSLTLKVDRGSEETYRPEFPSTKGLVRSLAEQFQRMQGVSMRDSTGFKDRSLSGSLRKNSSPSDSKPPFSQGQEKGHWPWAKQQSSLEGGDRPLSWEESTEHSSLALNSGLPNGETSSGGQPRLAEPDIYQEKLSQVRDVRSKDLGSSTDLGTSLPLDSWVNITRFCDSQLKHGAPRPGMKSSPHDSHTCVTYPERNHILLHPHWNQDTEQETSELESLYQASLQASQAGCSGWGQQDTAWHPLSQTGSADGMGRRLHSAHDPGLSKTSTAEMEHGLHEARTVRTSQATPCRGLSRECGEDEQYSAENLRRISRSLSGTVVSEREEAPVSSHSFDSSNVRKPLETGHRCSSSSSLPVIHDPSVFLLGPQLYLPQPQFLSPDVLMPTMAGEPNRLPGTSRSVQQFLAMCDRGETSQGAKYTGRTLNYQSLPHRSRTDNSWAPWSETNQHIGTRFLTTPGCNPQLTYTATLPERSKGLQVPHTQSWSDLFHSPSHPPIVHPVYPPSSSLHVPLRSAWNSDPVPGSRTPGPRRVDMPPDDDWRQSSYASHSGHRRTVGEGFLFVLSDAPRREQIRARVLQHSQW
How it was run: as §1

[7] = target: USP7 (UniProt Q93009)
How it was run: as §1

[8] = target: T5, USP8 (UniProt P40818)
T5 sequence (whole entry): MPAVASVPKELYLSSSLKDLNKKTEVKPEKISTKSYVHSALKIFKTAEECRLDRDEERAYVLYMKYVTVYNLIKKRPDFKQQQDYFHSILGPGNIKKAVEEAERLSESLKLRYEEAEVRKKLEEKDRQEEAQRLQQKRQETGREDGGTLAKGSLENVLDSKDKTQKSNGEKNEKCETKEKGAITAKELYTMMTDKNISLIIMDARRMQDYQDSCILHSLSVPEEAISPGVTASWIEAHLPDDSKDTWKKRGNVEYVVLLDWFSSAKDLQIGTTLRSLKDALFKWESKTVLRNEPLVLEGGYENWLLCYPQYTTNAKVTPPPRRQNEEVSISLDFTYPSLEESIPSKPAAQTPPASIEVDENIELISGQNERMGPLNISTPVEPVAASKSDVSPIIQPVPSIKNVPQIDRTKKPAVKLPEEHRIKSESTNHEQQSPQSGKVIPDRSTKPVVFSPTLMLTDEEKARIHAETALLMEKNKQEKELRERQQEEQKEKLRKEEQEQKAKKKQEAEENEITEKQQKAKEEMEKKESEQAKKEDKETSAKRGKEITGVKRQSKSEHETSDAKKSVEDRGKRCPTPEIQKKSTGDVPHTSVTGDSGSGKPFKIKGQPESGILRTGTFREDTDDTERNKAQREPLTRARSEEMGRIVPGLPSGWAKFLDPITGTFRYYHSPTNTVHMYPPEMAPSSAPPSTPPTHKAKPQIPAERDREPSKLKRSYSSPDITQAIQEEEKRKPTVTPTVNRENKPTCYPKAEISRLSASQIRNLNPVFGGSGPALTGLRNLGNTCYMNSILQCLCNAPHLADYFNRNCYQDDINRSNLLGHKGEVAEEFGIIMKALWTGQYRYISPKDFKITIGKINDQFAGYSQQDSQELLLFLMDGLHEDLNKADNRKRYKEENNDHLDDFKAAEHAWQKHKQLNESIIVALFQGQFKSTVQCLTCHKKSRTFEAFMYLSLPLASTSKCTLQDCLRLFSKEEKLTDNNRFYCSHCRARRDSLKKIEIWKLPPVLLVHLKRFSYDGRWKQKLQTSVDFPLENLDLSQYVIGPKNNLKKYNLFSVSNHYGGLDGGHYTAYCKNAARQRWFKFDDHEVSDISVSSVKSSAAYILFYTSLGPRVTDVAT
How it was run: as §1

[9] = target: USP9X (UniProt Q93008)
Sequence of USP9X (Q93008 whole entry): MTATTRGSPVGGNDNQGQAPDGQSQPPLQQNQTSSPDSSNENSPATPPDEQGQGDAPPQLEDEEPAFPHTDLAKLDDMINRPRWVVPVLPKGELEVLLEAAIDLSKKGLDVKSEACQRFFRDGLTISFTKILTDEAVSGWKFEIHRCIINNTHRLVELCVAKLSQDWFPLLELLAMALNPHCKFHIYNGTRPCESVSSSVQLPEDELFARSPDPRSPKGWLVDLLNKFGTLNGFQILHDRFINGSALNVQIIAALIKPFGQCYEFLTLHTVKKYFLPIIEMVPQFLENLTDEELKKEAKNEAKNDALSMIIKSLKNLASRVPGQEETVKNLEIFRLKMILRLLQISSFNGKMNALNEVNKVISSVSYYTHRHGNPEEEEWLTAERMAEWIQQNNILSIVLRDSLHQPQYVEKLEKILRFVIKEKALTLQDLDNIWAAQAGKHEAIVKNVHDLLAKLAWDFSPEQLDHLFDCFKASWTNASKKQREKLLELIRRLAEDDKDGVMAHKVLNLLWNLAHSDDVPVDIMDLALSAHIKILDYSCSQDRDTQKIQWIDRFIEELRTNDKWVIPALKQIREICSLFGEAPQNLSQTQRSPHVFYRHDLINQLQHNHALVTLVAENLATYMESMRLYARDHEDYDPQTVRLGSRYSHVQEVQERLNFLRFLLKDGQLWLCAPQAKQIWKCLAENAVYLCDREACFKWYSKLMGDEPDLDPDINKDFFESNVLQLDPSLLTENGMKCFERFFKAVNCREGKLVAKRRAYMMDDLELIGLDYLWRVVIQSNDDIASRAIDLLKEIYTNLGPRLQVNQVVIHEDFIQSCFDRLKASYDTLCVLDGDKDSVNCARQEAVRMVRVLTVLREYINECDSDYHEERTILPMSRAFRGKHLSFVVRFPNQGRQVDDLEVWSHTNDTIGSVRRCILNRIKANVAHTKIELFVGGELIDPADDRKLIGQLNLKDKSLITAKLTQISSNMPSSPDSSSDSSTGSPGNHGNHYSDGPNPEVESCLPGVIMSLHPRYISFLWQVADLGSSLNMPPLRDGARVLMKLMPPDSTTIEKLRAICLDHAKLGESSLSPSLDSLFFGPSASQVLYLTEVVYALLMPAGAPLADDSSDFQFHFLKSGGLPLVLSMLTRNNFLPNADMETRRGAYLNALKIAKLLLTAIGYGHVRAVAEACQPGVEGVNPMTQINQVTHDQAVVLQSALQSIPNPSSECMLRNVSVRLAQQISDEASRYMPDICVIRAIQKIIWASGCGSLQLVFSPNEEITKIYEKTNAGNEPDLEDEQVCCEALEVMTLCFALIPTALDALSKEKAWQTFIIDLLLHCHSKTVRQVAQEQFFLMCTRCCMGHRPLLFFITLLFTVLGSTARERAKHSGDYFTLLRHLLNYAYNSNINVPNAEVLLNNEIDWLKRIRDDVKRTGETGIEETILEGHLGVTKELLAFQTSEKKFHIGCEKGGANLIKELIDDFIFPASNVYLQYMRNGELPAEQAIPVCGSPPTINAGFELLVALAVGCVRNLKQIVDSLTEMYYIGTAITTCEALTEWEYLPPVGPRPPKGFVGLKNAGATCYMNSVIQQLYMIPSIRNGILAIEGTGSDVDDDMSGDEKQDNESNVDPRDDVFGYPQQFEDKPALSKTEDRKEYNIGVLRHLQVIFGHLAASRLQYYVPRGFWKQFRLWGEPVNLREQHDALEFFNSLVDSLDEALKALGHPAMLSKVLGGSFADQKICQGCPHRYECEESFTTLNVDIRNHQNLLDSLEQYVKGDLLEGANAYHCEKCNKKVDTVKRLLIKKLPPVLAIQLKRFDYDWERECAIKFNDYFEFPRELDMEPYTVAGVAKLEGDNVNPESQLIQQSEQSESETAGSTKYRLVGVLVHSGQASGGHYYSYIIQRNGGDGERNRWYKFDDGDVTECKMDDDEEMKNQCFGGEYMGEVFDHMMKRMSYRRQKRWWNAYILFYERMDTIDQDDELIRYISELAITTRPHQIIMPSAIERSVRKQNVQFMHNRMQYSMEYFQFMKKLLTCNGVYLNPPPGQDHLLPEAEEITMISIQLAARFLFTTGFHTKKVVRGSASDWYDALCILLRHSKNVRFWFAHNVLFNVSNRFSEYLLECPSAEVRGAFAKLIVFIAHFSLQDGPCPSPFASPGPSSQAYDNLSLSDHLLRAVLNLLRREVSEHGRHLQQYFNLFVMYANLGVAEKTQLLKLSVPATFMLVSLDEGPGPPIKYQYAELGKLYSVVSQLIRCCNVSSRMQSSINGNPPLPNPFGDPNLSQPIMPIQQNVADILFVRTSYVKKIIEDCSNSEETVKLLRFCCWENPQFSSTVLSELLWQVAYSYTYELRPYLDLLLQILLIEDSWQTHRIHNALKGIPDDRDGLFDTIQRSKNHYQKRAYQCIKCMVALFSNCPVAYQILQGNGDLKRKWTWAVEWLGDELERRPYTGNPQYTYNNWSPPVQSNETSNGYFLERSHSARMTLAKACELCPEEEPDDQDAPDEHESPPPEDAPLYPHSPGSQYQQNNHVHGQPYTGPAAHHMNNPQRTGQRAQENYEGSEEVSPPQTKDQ
How it was run: as §1

[10] = target: UniProt O00487
Sequence of UniProt O00487 (O00487 whole entry): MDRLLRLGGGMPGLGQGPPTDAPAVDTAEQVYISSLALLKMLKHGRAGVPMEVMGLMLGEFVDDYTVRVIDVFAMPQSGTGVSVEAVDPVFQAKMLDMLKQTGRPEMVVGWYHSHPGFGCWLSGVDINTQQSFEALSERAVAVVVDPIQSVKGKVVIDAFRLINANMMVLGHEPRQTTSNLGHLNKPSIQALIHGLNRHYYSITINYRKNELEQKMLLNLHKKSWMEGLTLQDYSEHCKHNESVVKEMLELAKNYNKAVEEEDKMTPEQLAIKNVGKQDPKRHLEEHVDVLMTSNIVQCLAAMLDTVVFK
How it was run: as §1

Measured: log2 ratio of Biotin-Ahx-Ub-VS probe labelling

CC1(NC(=O)CCl)CCS(=O)(=O)C1 (stereo not given)
inactive: [1] 0.324 | [2] -0.538 | [3] -0.0229 | [4] -0.544 | [5] -0.73 | [6] 1.09 | [7] -0.793 | [8] -0.788 | [9] -0.847 | [10] -0.00664
